Bioassay records as filed in PubChem.
Compounds with a hit are over-represented: about 12% of the library has one in this group of screens.
HP1b chromo inh: HTS for Inhibitors of HP1-beta Chromodomain Interactions with Methylated Histone Tails; AID 540317, 2011; Chromobox protein homolog 1 (Homo sapiens), P83916; AlphaScreen HP1-beta / biotin-H3K9me3 peptide binding; 390,000 tested, 0.56% active; Potency, µM (series often up to 114 µM), inactives show at the top dose activity change, negative = inhibition, most hits filed as inhibitors; note: potency is the fitted concentration of half-maximal effect; nearly all actives have a fitted effect of over 70% in size
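AlphaScreen: HP1-beta (50 nM) preformed 30 min with biotin-H3(1-18)K9me3 peptide (50 nM) in PBS pH 7.4, 0.01% Tween-20. Compound added for 30 min at RT, then streptavidin donor/nickel chelate acceptor beads (10 ug/mL) for 30 min.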
PLK1 PBD block: qHTS for Inhibitors of PLK1-PDB (polo-like kinase 1 - polo-box domain): Primary Screen; Serine/threonine-protein kinase PLK1 (Homo sapiens), P53350; Plk1 PBD binding of FITC phosphopeptide, fluorescence polarization; Potency, µM, for the others: max response, negative = inhibition, hits mostly inhibitors; 360,000 tested, 2.8% active; AID 720504, 2013; note: potency is the fitted concentration of half-maximal effect; series mostly up to about 57 µM; % is set by controls: 0 for no effect and ±100 for the full control effect; nearly all actives have a fitted effect of over 65% in size
G9a inh: qHTS Assay for Inhibitors of Histone Lysine Methyltransferase G9a. Histone-lysine N-methyltransferase EHMT2 (Homo sapiens), Q96KQ7. G9a H3K9 monomethylation, AlphaScreen, 2 h. Potency, µM (doses to about 102 µM), for the others: at the top dose activity, negative = inhibition, most hits filed as inhibitors. 350,000 tested, 8.8% active. AID 504332, 2011; note: potency is the fitted concentration of half-maximal effect; % is set by controls: 0 for no effect and ±100 for the full control effect; nearly all actives have a fitted effect of over 75% in size
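Using a bead-based AlphaScreen, monomethylated H3K9 product from 2 h room-temperature reactions (G9a 20 nM, peptide 500 nM, SAM 20 uM) was detected with 0.5 ug/mL rabbit anti-H3K9me1 antibody.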
BAZ2B inh: qHTS Assay for Inhibitors of BAZ2B; 360,000 tested, 4.4% active; AlphaScreen BAZ2B-H3K14Ac peptide displacement; Potency, µM (titrated, usually from 114 µM), for the others: at the highest dose activity change, negative = inhibition, hits mostly inhibitors; AID 504333, 2011; Bromodomain adjacent to zinc finger domain protein 2B (Homo sapiens), Q9UIF8; note: potency is the fitted concentration of half-maximal effect; % is set by controls: 0 for no effect and ±100 for the full control effect; nearly all actives have a fitted effect of over 60% in size
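Complex of BAZ2B and biotin-H3K14Ac (50 nM apiece) forms over 30 min at RT, then faces library compounds up to 110 uM for another 30 min; AlphaScreen beads added, 20 min dark incubation, luminescence read.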
PI5P4Ka inh: qHTS for Inhibitors of phosphatidylinositol 5-phosphate 4-kinase (PI5P4K) | Phosphatidylinositol 5-phosphate 4-kinase type-2 alpha (Homo sapiens), P48426 | PI5P4Kalpha enzyme, ADP-Glo luminescence, 60 min; active compounds read low | max response, % | 330,000 tested, 1.2% active | AID 652105, 2013; active = max response of -50% or lower; inconclusive = between -30% and -50%; inactive = -30% or higher; note: value at the top dose of about 77 µM; % is set by controls: 0 for no effect and ±100 for the full control effect
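Single end-point luminescence (ADP-Glo) quantified ADP from PI5P4Kalpha turnover; ATP 5 microM final, 1 h at RT, 0.1% CHAPS and 0.28 mM EGTA in HEPES pH 7.4.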
JMJD2A Tudor: qHTS Assay for Inhibitors of JMJD2A-Tudor Domain; Lysine-specific demethylase 4A (Homo sapiens), O75164; AlphaScreen JMJD2A-Tudor / H3K4me3 peptide binding; Potency, µM (series often up to 114 µM), without a hit: top-dose activity change, negative = inhibition, hits mostly inhibitors; 390,000 tested, 4.4% active; AID 504339, 2011; note: potency is the fitted concentration of half-maximal effect; % is set by controls: 0 for no effect and ±100 for the full control effect; nearly all actives have a fitted effect of over 50% in size
Active calls of the source: *; ? = inconclusive; . = no result given; [ ] = another dose, or the depositor's remark. Unless noted, calls come from the whole dose curve; as a rule, active = well fitted curve in the direction sought with a large enough effect; inconclusive = small, poorly fitted or top-dose-only effect, or another doubt; inactive = no such curve, though single readings can be large; an effect the other way counts as inactive or inconclusive.

SMILES | HP1b chromo inh | PLK1 PBD block | G9a inh | BAZ2B inh | PI5P4Ka inh | JMJD2A Tudor
Cn1cccc1Cc1nnc(SCC(=O)NC2CCCCC2)n1-c1ccc(F)cc1 | 14% | -6% | ? | 0% | 2 | -34%
CS(=O)(=O)Nc1c(O)ccc2c1CCCC2C1=NCCN1 (centres undefined) | . | . | 22%[59 µM] | . | . | .
O=C(Nc1ccncc1)c1ccccc1F | 4% | 27µM* | -3% | -18% | -11 | -5%[11.4 µM]
O=C(CSc1nc2[nH]ncc2c(=O)[nH]1)NCc1ccccc1 | 25% | -12% | 3%[59 µM] | 3% | -1 | -16%
Cc1nc2c(C)cccc2c(SC(=N)N)c1CC=C(Cl)Cl | 59% | ? | 7.9µM* | ? | 2 | ?
CC(C)(C)OC(=O)N(CCc1ccccc1)Cc1ccc(OCc2cccc(NC(=O)C3CC3)c2)cc1 | 16% | -9% | . | . | 3 | -11%
Cc1ccc(/C=N/c2sc3c(c2C#N)CCC3)o1 | -69% | -3% | 18µM* | ? | -21 | 45µM*
O=C(CNC(=O)c1ccc(Cl)cc1)OCc1cc(=O)n2ccsc2n1 | 24% | . | 6%[59 µM] | 1% | . | -3%
Cc1cc(C)c(NC(=O)CCCSc2nnc(N)s2)c(C)c1 | 38% | -13% | 50µM* | -29% | -1 | -7%
Cc1sc2nc(CSC(C)C(=O)N3CCOCC3)[nH]c(=O)c2c1C (centres undefined) | 23% | -6% | . | -2% | -2 | -19%
O=C(O)CN1CCN(Cc2ccc(F)cc2Cl)C1=O | 23% | -10% | 25µM* | -31% | . | -12%
O=C(Nc1nc(-c2cccnc2)cs1)c1cccc([N+](=O)[O-])c1 | 12% | -10% | 7% | -6% | 1 | -21%
CCOC(=O)CSc1nc2c(c(=O)[nH]c(=O)n2C)n1Cc1ccccc1 | 18% | -5% | -13% | -3% | -3 | -15%
COc1ccc(-c2cnc(C)o2)cc1S(=O)(=O)Nc1ccc(NC(C)=O)cc1 | 35% | . | 1%[12.7 µM] | -4% | . | 0%
COC(=O)C1=C(C(=O)OC)SC2(S1)C(C(=O)OC)=C(C(=O)OC)SC1=C2c2cccc(C)c2NC1(C)C | -22% | -13% | 32µM* | ? | . | ?
COc1cc(-n2nc(C)c3c2OC(N)=C(C#N)C3c2ccccc2)c(Cl)c(Br)c1O (centres undefined) | 45µM* | -25% | ? | 45µM* | -57* | -33%[11.4 µM]
O=C(Cc1nc2ccccc2[nH]1)c1ccc([N+](=O)[O-])cc1 | 18% | -10% | 45µM* | -27% | -19 | -27%
COCCN(Cc1nc2ccccc2c(=O)[nH]1)C(=O)COc1ccccc1-c1ccccc1 | 17% | 7% | 1%[0.501 µM] | -14% | -7 | -13%
COc1ccc2[nH]c(=O)c(CN(CCc3ccccc3)Cc3nnnn3CC3CCCO3)cc2c1 (centres undefined) | 13% | -15% | 8.9µM* | -17% | . | -20%
O=C(Oc1cccc2cccnc12)c1cccc([N+](=O)[O-])c1 | 2% | -3% | 9% | 16µM* | 1 | 50µM*
CCOc1ccccc1CNC(=O)c1cccn1-c1nnc(N2CCCC2)s1 | 21% | . | 8%[59 µM] | -15% | . | -10%
COc1ccc(/C=C/C(=O)c2ccc(OC)cc2OC)cc1 | 33% | 3% | 5%[12.7 µM] | -11% | 5 | -11%
Cc1cc(C)cc(NC(=O)CCc2c(C)nc3c(c2C)c(=O)n(C)c(=O)n3C)c1 | 62% | . | -12%[59 µM] | -10% | . | -5%
O=c1cc(CSc2n[nH]c(-c3ccncc3)n2)nc2sccn12 | 19% | -11% | ? | ? | ? | -28%
COc1cc(CCN=Cc2cc(Cl)cc(Cl)c2O)c([N+](=O)[O-])cc1OC | . | -8% | . | . | -12 | .
SMILES | HP1b chromo inh | PLK1 PBD block | G9a inh | BAZ2B inh | PI5P4Ka inh | JMJD2A Tudor
CCOC(=O)c1cnc(SCC(=O)N2CCC(C(N)=O)CC2)nc1N | 49% | -21% | 50µM* | -28% | -5 | 3%
CCNC(=S)NNC(=O)c1ccc(OC)cc1 | 77% | -5% | 6% | -15% | 1 | -3%
CN(C)C(CNS(=O)(=O)c1cc([N+](=O)[O-])ccc1Cl)c1ccco1 (centres undefined) | -17% | 27µM* | . | . | -18 | ?
Cc1cc(/C=C2/NC(=O)NC2=O)c(C)n1-c1ccccn1 | ? | ? | 7%[59 µM] | -11% | 6 | -28%[57.1 µM]
S=C(c1ccc(Br)cc1)N1CCCC1 | 11% | ? | 45µM* | -4% | 0 | 0%
Cc1cc(C)n2c(Nc3ccc4c(c3)OCCO4)c(-c3ccco3)nc2n1 | . | . | 50µM* | ? | . | .
C/C(Cn1nnc([N+](=O)[O-])n1)=N\NC(=O)c1ccccc1O | 9% | 30µM* | -5% | 2% | -15 | 45µM*
Cc1cc(S(=O)(=O)N(Cc2ccccn2)Cc2ccco2)ccc1-n1cnnn1 | 11% | -15% | 25µM* | ? | . | -27%
COc1ccc(N2CCN(C(=O)COC(=O)CCOc3ccccc3C)CC2)cc1 | -21% | -2% | 32µM* | ? | -3 | ?
C/C(=C\c1ccccc1)CN1CCC(C(=O)N2CCCCC2)CC1 | ? | -7% | ? | ? | -1 | 7.9µM*
O=c1oc2ccccc2c2c1C1O[C@](c3ccsc3)(Cc3ccccc31)O2 | . | . | . | 8.9µM* | . | .
CC1(C(=O)CSc2nc3ccccc3s2)CCC(=O)O1 (centres undefined) | 37% | 21µM* | 2%[12.7 µM] | ? | -28 | 40µM*
COc1ccc2oc(C(=O)N3CCN(S(=O)(=O)c4c(C)c(C)cc(C)c4C)CC3)c(C)c2c1 | 38% | 0% | . | . | 8 | -23%
C/C(=N\Nc1ccc(Cl)c(C(=O)O)c1)c1cccc2ccccc12 | 79µM* | 27µM* | 10µM* | ? | -30 | 56µM*
CCOc1ccc(C2NC(=O)NC(C)=C2C(=O)OCc2ccccc2)cc1 (centres undefined) | 13% | -10% | -12%[0.501 µM] | 4% | 3 | -6%
CCOc1ccc(CCNC(=O)Cc2ccc(NC(=O)N3CCSc4ncccc43)cc2)cc1 | 41% | . | 4%[59 µM] | -11% | . | -8%
Cc1nc(CNC(=O)CC2C(=O)NCCN2Cc2ccc(F)cc2)cs1 (centres undefined) | 53% | -2% | 50µM* | -20% | -4 | 0%
O=C1/C(=C/c2cccs2)CCC/C1=C\c1cccs1 | ? | 0% | 14% | 5.6µM* | 14 | ?
CS(=O)(=O)N(CC(=O)Nc1ccc(F)cc1F)C1CCCCC1 | 51% | -7% | . | -6%[57.1 µM] | 6 | -3%
FC(F)(F)c1ccccc1CN1CCCC(N2CCN(c3ccccc3)CC2)C1 (centres undefined) | 12% | 4% | . | ? | 3 | -33%
